ELG1 DNA repair – inhibitors of ELG1-dependent DNA repair in HEK293T cells | 2.3% of 330,000 active | HEK293T ELG1-luciferase reporter, luminescence, 16 h; DNA damage induced by 5-fluorouridine | AID 504467 | Potency, µM (highest dose often 46.1 µM), for inactives: top-dose activity change, negative = inhibition, usual class: inhibitors; further: potency means the concentration at half of the fitted maximal effect; nearly all actives have a fitted effect of over 55% in size
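5-Fluorouridine DNA damage + compound/DMSO, 2,000 cells/well, 16 h, 37 °C/5% CO2. ONE-Glo, 30 min RT, luminescence. Readout = decrease in reporter signal.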
DT40 TDP1 CPT – DT40-hTDP1 cell growth loss with CPT; chicken DT40 Tdp1-/-;hTDP1 cells + 20 nM CPT, ATP luminescence, 48 h; Potency, µM (highest dose often 46.2 µM), for the others: at the highest dose activity change, negative = growth inhibition, actives largely listed as inhibitors; 12% of 420,000 active; AID 686979; further: potency means the concentration at half of the fitted maximal effect; nearly all actives have a fitted effect of over 55% in size
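Cell growth measured by CellTiter-Glo luminescence after a minimum 48 h, 37 C compound exposure with 20 nM CPT in Tdp1-knockout DT40 cells stably expressing hTDP1, seeded 400/well; qHTS titration format.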
DT40 TDP1 no CPT – qHTS for Inhibitors of human tyrosyl-DNA phosphodiesterase 1 (TDP1): qHTS in cells in absence of CPT. DT40 Tdp1-/- hTDP1 cells, no CPT, ATP luminescence, 48 h. Potency, µM (top dose mostly 46.2 µM), inactives show at the top dose activity change, negative = growth inhibition, hits mostly inhibitors. 15% of 420,000 active. AID 686978, 2013; further: potency means the concentration at half of the fitted maximal effect; nearly all actives have a fitted effect of over 55% in size
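Seeded 400 DT40-hTDP1 cells/well (vehicle DMSO, no 20 nM CPT); pinned compounds; ≥48 hr at 37 °C; CellTiter-Glo luminescence as viability measure.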
HT1080-NT tox – kills 2HG-producing HT-1080-NT fibrosarcoma cells; HT-1080-NT fibrosarcoma viability, CellTiter-Glo ATP luminescence, 48 h; Potency, µM (top dose mostly 46.1 µM), without a hit: at the highest dose activity, negative = less viability, most hits filed as cytotoxic; 1.6% of 360,000 active; AID 686970;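 further: NT is the 2HG producing partner of a matched IDH1 knockdown line; potency means the concentration at half of the fitted maximal effect; 0% = DMSO-treated cells and -100% = media-only wells without cells; nearly all actives have a fitted effect of over 55% in size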
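HT-1080-NT; 750 cells/well; 5% FBS RPMI; 48 h compound, 37 degrees C; CellTiter-Glo luminescence; curve fitting and curve-class assignment.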
IL1B secr inh – blocks inflammasome-driven IL-1 beta release; 4.7% of 360,000 active; THP-1 LPS/ATP IL-1B secretion, AlphaLISA, 16 h; active compounds read low; activity change, % at 57.5 µM; in the data active means activity change below about -50%; inconclusive means mostly about -30% to -49%
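Secreted IL-1B measured by AlphaLISA bead assay after 16 h compound exposure of THP-1 cells; compounds (final up to 57.5 uM) added 1 h before LPS (250 ng/mL) and ATP (1.25 mM) stimulation; lower signal means less secretion.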
HT1080 IDH1KD tx – toxicity to HT-1080 IDH1 knockdown cells (counter line); HT-1080 IDH1 knockdown viability, ATP luminescence, 48 h; 2% of 360,000 active; Potency, µM (highest dose often 46.1 µM), for inactives: at the highest dose activity, negative = toxicity, hits mostly cytotoxic;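 further: potency means the concentration at half of the fitted maximal effect; 0% = DMSO wells and -100% = cell-free medium wells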
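In this qHTS, HT-1080 cells depleted of IDH1 are exposed for 48 h at 37 °C to compound titrations. Toxicity is scored from CellTiter-Glo luminescence, with DMSO as full viability and medium alone as none.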
* hit, by the source's call; i = inactive; ? = inconclusive; · = no result given; [ ] = remark or other dose. Compounds with a hit are over-represented: about 19% of the library has one in this group of screens. Unless noted, the call rests on the fitted dose curve; in most records, active means well fitted curve in the direction sought with a large enough effect; inconclusive means small, poorly fitted or top-dose-only effect, or another doubt; inactive means no such curve, though single readings can be large; an effect the other way counts as inactive or inconclusive. Unless noted, on the % scale 0 is the no-effect control and ±100 the full control effect.

SMILES	ELG1 DNA repair	DT40 TDP1 CPT	DT40 TDP1 no CPT	HT1080-NT tox	IL1B secr inh	HT1080 IDH1KD tx
O=Cc1ccc(OC(=O)c2cc(Cl)nc3ccccc23)cc1	2.8%	?	20.6µM*	6.4%	13.0	0.9%
CCc1cccc2c(SC(C)C(=O)NCC3CCCO3)nc(-c3ccccc3)nc12 (stereo not drawn)	-1.1%	?	?	0.0%	3.3	2.6%
COc1ccc(-c2noc(CSCC(=O)Nc3cc(OC)c(OC)c(OC)c3)n2)cc1OC	·	-2.0%	-8.7%	·	·	·
Cc1ccc2ncc(C(=O)Nc3cccc(C(F)(F)F)c3)c(=O)n2c1	·	0.1%	1.6%	·	·	·
Cc1nn2c(C)c(C(=O)NCc3ccc(OC(C)C)cc3)cnc2c1-c1ccc(F)cc1	·	-2.0%	-0.4%	·	·	·
Cc1cc(C)c(NC(=O)Cn2c(=O)n(Cc3ccc(C(=O)NCc4ccco4)cc3)c(=O)c3sccc32)c(C)c1	·	?	-47.1%	·	·	·
CC(C)(Oc1ccc(Cl)cc1)C(=O)NC1CC1	-1.3%	-27.2%	?	10.6%	-9.6	2.4%
O=C(NCc1cccnc1)c1[nH]c(C(F)(F)F)nc1-c1ccccc1	·	-3.2%	9.6%	10.3%	36.7	21.2%
CN(C(=O)COC(=O)c1ccc(-c2ccc(O)cc2)cc1)C1CCS(=O)(=O)C1 (stereo not drawn)	?	-7.0%	12.2%	6.51µM*	1.0	18.4µM*
COc1ccccc1CN1CCCC2(CCN(C(C)=O)CC2)C1	·	12.8%	4.4%	·	·	·
CCN(CC)CC(O)CN1C(=O)NC(C)(C)C1=O (stereo not drawn)	?	-12.1%	-9.5%	-9.3%	-13.5	-25.2%
COc1ccc(CNS(=O)(=O)NCc2ccc(C)cc2)cc1	3.6%	17.2%	1.8%	7.9%	10.8	2.8%
COc1ccc(-c2cc3c(=O)n(CC(=O)Nc4cc(C)ccc4C)ccn3n2)cc1	·	0.4%	-5.8%	·	·	·
Fc1cccc(C2CCCCN2Cc2nc(C3CC3)no2)c1 (stereo not drawn)	0.3%	-11.9%	?	2.8%	18.8	21.5%
Cc1cc(S(=O)(=O)NCc2ccc(N3CCN(C)CC3)cc2)c(C)s1	?	?	20.6µM*	10.4%	-12.4	12.5%
CSCCC(=O)N1CCCC(N(C)CCc2ccccc2)C1 (stereo not drawn)	0.7%	1.0%	-14.9%	-2.8%	7.7	1.1%
Cn1c(=O)c2c(nc(CN3CCC(C(N)=O)CC3)n2Cc2c(F)cccc2Cl)n(C)c1=O	2.0%	1.0%	-0.1%	-5.5%	-9.6	-1.0%
CCCN(CCC)S(=O)(=O)c1ccc(Cl)c([N+](=O)[O-])c1	?	?	14.6µM*	?	-102.8*	23.1µM*
CC(C)N(C(=O)CSc1nnc(NC(=O)C2CCC2)s1)C(C)C	1.5%	-8.9%	-9.1%	-10.6%	-10.7	2.5%
O=C(Nc1ccccn1)c1ccc(Cl)c(S(=O)(=O)N2CCc3ccccc32)c1	?	16.4µM*	?	-2.2%	-28.3	-10.1%
COc1ccc(OCCN2CCC(C(=O)NC(c3ccc(Cl)cc3)c3ncccc3C)CC2)cc1 (stereo not drawn)	·	23.1µM*	?	?	·	20.6µM*
O=C(CN1C(=O)CSc2ccc(S(=O)(=O)N3CCCCCC3)cc21)NCCc1ccccc1	·	?	23.1µM*	-13.5%	-6.4	-16.1%
CCOC(=O)c1cc(-c2ccc(OC)cc2)n(CCC(=O)NCc2ccccc2OC)c1C	·	25.9µM*	?	·	·	·
Cc1ccc([C@H]2C[C@H](O)[C@@H](n3cc(-c4ccc(F)cc4)nn3)CN2Cc2cccs2)cc1	·	?	16.4µM*	?	0.5	?
COc1ccccc1NC(=O)C1=C(C)Nc2nc(SCc3cc(C)ccc3C)nn2C1c1ccccc1 (stereo not drawn)	·	11.6µM*	-79.2%	·	·	·
SMILES	ELG1 DNA repair	DT40 TDP1 CPT	DT40 TDP1 no CPT	HT1080-NT tox	IL1B secr inh	HT1080 IDH1KD tx
N#C/C(=C\c1ccc(Br)cc1)c1nc(-c2cc3cc(Br)ccc3oc2=O)cs1	·	6.0%	-2.4%	·	·	·
COc1ccc(CCNC(=O)c2ccc3nc(N4CCCCC4)sc3c2)cc1OC	?	18.4µM*	20.6µM*	0.0%	31.7	-11.8%
N#Cc1sc2nc3c(c(-c4ccco4)c2c1N)CCCC3	0.0%	?	23.1µM*	-11.7%	37.4	-9.9%
O=c1c(-c2cccs2)nc2cncnc2n1Cc1ccccc1	·	14.8%	13.0%	·	·	·
Cc1ccc(S(=O)(=O)N2C[C@H]3C(=O)C[C@@H](c4ccccc4)N(S(=O)(=O)c4ccc(C)cc4)[C@H]3C[C@H]2c2ccc(Cl)cc2)cc1	·	-0.6%	-23.3%	0.6%	34.1	-7.5%
Cc1cccc(OCCSCc2nc3ccccc3[nH]2)c1	-8.0%	16.4µM*	20.6µM*	-9.4%	7.6	-6.0%
Cc1cc(NC(=O)c2ccc(OCC3CCCO3)cc2)ccc1Br (stereo not drawn)	·	20.6µM*	14.6µM*	-10.8%	19.7	?
CCOC(=O)C1=C(C)N=c2s/c(=C3\C(=O)Nc4ccccc43)c(=O)n2C1c1ccc2c(c1)OCO2 (stereo not drawn)	?	?	?	-4.2%	12.8	-3.4%
Cc1ccccc1-c1cc2nc(NCc3ccc4occc4c3)n(C)c(=O)c2s1	·	18.4µM*	?	22.7%	-9.7	23.1%
O=C(Nc1nc2c(Cl)cccc2s1)c1ccc([N+](=O)[O-])o1	?	20.6µM*	16.4µM*	-4.2%	-10.6	1.1%
Cc1ccc(N2NC3(CCN(C(N)=O)CC3)NC2=O)cc1	-25.8%	-2.1%	-9.9%	5.8µM*	9.0	6.51µM*
COC(=O)c1ccc(OC(=O)CN2C(=O)c3ccccc3C2=O)cc1	6.3%	2.1%	-5.1%	8.1%	15.1	0.3%
CC(Oc1ccc(F)cc1)C(=O)Nc1cc(S(=O)(=O)N2CCCCC2)ccc1N1CCN(C)CC1 (stereo not drawn)	·	23.1µM*	?	-10.1%	?	-14.7%
O=C(O)C1CC(Br)C(Br)CC1C(=O)O (stereo not drawn)	·	-8.7%	-27.2%	7.4%	11.6	2.2%
O=C(NCc1cccnc1)c1ccc(NC(=O)c2ccc([N+](=O)[O-])cc2)cc1	-11.2%	13µM*	9.2µM*	?	7.2	14.6µM*
